An excerpt weighted towards active compounds, which were near 4.1% of everything screened.
DAX1 inh-1 – blocks DAX1 repression of SF-1 activated StAR promoter; HEK293T StAR-luciferase reporter, SF-1/DAX-1 repression relief; inhibition, % at 6.8 µM; actives 1.1% (n = 370,000); AID 652010;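 active = inhibition above the mean over all tested compounds plus 3 SD, cut at about 3.6% in these data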;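 also: 0% = DAX-1 cells with DMSO and 100% = cells lacking DAX-1 with DMSO; higher inhibition means more luminescence from relief of DAX-1 repression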
hcDAF-12 act – activators of H. contortus DAF-12 nuclear receptor. actives 1.4% (n = 370,000). AID 652067. activation, % at 6.8 µM. HEK293 hcDAF-12 lit1-tk-luc reporter, luminescence; 0% DMSO, 100% Δ7-dafachronic acid;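 active = activation above the mean of all tested compounds plus 3 SD, cut at about 5.5% in these data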;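 also: 100% = response to 3 µM Δ7-dafachronic acid high control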
DAX1 inh-2 – inhibits human nuclear receptor DAX1. HEK293 Gal4-DAX1 luciferase reporter, luminescence. actives 0.99% (n = 340,000). AID 504766. P51843. inhibition, % at 6.75 µM;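 active = inhibition above the mean over all tested compounds plus 3 SD, cut at about 4.2% in these data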;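 also: 0% = DAX1-transfected cells with DMSO and 100% = empty-vector control cells with DMSO; inhibition shows as a rise in luminescence from relieved DAX1 repression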
Target sequence (P51843 207-470 limits assumed): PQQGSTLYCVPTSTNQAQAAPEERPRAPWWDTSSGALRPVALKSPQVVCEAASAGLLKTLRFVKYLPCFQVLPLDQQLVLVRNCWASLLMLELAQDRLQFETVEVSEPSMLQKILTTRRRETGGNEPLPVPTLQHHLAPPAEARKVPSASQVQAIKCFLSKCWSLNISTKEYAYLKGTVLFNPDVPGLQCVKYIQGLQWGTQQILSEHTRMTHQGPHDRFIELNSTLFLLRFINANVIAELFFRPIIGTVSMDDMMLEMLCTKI
ssDAF-12 act – activates DAF-12 receptor from parasite S. stercoralis | HEK293 ssDAF-12/GRIP1 lit1-tk-luc reporter, luminescence; % of 3 µM dafachronic acid response | actives 1% (n = 370,000) | AID 652126 | activation, % at 6.8 µM;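 active = activation above the mean over all tested compounds plus 3 SD, cut at about 0.9% in these data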;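 also: 0% = DMSO-only wells and 100% = 3 µM delta7-dafachronic acid wells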
hgDAF12 agonist – agonists of H. glycines DAF-12 nuclear receptor | activation, % at 6.8 µM | HEK293 GAL4-hgDAF12 UAS-luciferase reporter, agonist luminescence; normalized to butyrate control | actives 1.8% (n = 370,000);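 active = activation above a cutoff set at the mean of all screened compounds plus 3 SD, cut at about 10% in these data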;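 also: 0% = DMSO wells and 100% = sodium butyrate wells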
DAX1 inh confirm – confirmation of human DAX1 (NR0B1) inhibitors; shares compounds with DAX1 inh-1; HEK293T StAR-promoter luciferase reporter, SF-1/DAX-1 repression; inhibition, % at 6.8 µM; actives 87% (n = 2,400);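 active = inhibition above the average of every tested compound plus 3 SD, cut at about 3.8% in these data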;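 also: 0% = DAX-1 cells with DMSO and 100% = no DAX-1 control cells with DMSO; active compounds raise luminescence by relieving repression of the StAR reporter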
Target sequence (P51843 whole entry, looked up): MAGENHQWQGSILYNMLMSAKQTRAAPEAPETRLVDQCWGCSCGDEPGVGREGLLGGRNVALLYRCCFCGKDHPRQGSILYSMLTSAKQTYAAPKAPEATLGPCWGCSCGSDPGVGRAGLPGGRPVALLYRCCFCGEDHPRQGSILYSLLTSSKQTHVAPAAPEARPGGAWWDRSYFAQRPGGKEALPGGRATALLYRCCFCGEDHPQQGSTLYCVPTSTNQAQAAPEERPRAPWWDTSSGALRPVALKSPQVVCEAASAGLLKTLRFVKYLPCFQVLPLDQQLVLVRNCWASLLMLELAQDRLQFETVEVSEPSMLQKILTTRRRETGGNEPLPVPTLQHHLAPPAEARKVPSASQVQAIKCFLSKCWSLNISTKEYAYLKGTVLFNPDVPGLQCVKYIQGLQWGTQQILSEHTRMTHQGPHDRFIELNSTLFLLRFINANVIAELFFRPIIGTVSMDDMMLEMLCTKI
SF1 mutant ctr – nonselective inhibitor or artifact in SF-1 mutant DAX1 counter-screen; shares compounds with DAX1 inh-1; HEK293 StAR-luciferase, SF-1 AF2 mutant, luminescence; inhibition, % at 6.8 µM; actives 78% (n = 2,400);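 active = inhibition above the mean of all tested compounds plus 3 SD, cut at about 3% in these data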;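 also: 0% = DAX-1 transfected cells with DMSO and 100% = cells without DAX-1 with DMSO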
* = called active by the depositor.

What do the screens show for `Cc1ccn2c(Cc3ccccc3)c(-c3ccccc3)nc2c1`?
DAX1 inh-1: 5.5*; hcDAF-12 act: 3.8; DAX1 inh-2: 3.3; ssDAF-12 act: -0.6; hgDAF12 agonist: 11.2*; DAX1 inh confirm: 1.5; SF1 mutant ctr: 2.3

Results for Cc1ccc(C(=O)Nc2ncccc2O)o1 ?
DAX1 inh-1: 6.0*; hcDAF-12 act: 1.3; DAX1 inh-2: 2.9; ssDAF-12 act: -0.3; hgDAF12 agonist: 8.7; DAX1 inh confirm: 5.4*; SF1 mutant ctr: 1.4

What do the screens show for `Cc1ccccc1Cn1nnc(C(=O)Nc2ccc3c(c2)OCCO3)c1N`?
DAX1 inh-1: 6.2*; hcDAF-12 act: 1.1; DAX1 inh-2: 3.8; ssDAF-12 act: -0.1; hgDAF12 agonist: 9.6; DAX1 inh confirm: 8.7*; SF1 mutant ctr: 7.4*

Results for O=C(N/N=C/c1ccc(OC(=O)c2cccs2)cc1)c1ccccn1 ?
DAX1 inh-1: 6.9*; hcDAF-12 act: 4.7; DAX1 inh-2: 1.2; ssDAF-12 act: 0.1; hgDAF12 agonist: 7.3; DAX1 inh confirm: 8.1*; SF1 mutant ctr: 4.7*

Results for Cc1cc(NC(=O)NC(=O)c2ccccc2F)no1 ?
DAX1 inh-1: 5.2*; hcDAF-12 act: 3.6; DAX1 inh-2: 1.3; ssDAF-12 act: 0.8; hgDAF12 agonist: 4.0; DAX1 inh confirm: 8.7*; SF1 mutant ctr: 2.5

How did Cc1ccc(S(=O)(=O)Nc2cccc(-c3ccc(N4CCCCCC4)nn3)c2)cc1 do in these assays?
DAX1 inh-1: 4.9*; hcDAF-12 act: 1.0; DAX1 inh-2: 0.2; ssDAF-12 act: -0.7; hgDAF12 agonist: 5.8; DAX1 inh confirm: 7.5*; SF1 mutant ctr: 4.2*

How did O=C(Nc1ccccn1)c1ccc(C(=O)c2ccccc2)cc1 do in these assays?
DAX1 inh-1: 9.0*; hcDAF-12 act: 3.0; DAX1 inh-2: 0.3; ssDAF-12 act: -0.5; hgDAF12 agonist: 12.6*; DAX1 inh confirm: 10.9*; SF1 mutant ctr: 4.7*

What do the screens show for `Cc1ccc(NC(=O)Nc2ccc3c(c2)CCC3)cc1`?
DAX1 inh-1: 5.5*; hcDAF-12 act: 1.6; DAX1 inh-2: 1.4; ssDAF-12 act: -1.0; hgDAF12 agonist: 7.1; DAX1 inh confirm: 5.3*; SF1 mutant ctr: 4.6*

How did Cc1nnc(CN(C)C(=O)c2cc(COc3ccc(F)cc3Cl)on2)o1 do in these assays?
DAX1 inh-1: 5.2*; hcDAF-12 act: 4.3; DAX1 inh-2: 1.2; ssDAF-12 act: -0.5; hgDAF12 agonist: 5.5; DAX1 inh confirm: 8.1*; SF1 mutant ctr: 4.2*

What do the screens show for `CC(=O)c1ccc(OCc2cc(C(=O)N(C)Cc3ccon3)no2)cc1`?
DAX1 inh-1: 0.0; hcDAF-12 act: -0.5; DAX1 inh-2: 0.1; ssDAF-12 act: -0.7; hgDAF12 agonist: -0.9

How did COC(=O)c1sc(N)nc1CCNC(=O)OC(C)(C)C do in these assays?
DAX1 inh-1: -0.6; hcDAF-12 act: 0.4; ssDAF-12 act: -0.6; hgDAF12 agonist: -2.8

How did CCc1cc2c(=O)c(-c3cnn(-c4ccccc4)c3)c(C)oc2cc1OCC(=O)Nc1cccc(C)c1 do in these assays?
DAX1 inh-1: -0.5; hcDAF-12 act: -0.5; DAX1 inh-2: 0.7; ssDAF-12 act: -1.1; hgDAF12 agonist: -1.7

Results for CCCC(=O)Nc1sc(Cc2ccccc2)c(C)c1C(N)=O ?
DAX1 inh-1: -0.7; hcDAF-12 act: -1.4; DAX1 inh-2: -0.1; ssDAF-12 act: -0.9; hgDAF12 agonist: 5.8

What do the screens show for `O=S(=O)(NC1CCC(NS(=O)(=O)c2c(F)cccc2F)CC1)c1ccc2c(c1)OCCO2` (stereo not drawn)?
DAX1 inh-1: 0.0; hcDAF-12 act: -1.2; DAX1 inh-2: -0.6; ssDAF-12 act: -1.3; hgDAF12 agonist: -0.6

Results for O=C(Nc1ccccc1)c1ccc(-c2ccccc2C(F)(F)F)o1 ?
DAX1 inh-1: 0.5; hcDAF-12 act: -0.8; DAX1 inh-2: -0.3; ssDAF-12 act: -0.9; hgDAF12 agonist: 7.3

How did CCOC(=O)c1c(C)oc2c1c(C(c1ccncc1)N1CCOCC1)c(O)c1ccccc12 (stereo not drawn) do in these assays?
DAX1 inh-1: 0.4; hcDAF-12 act: 0.5; ssDAF-12 act: 0.3; hgDAF12 agonist: 3.3

Results for Cc1ccccc1Cn1cc(NC(=O)c2cc(-c3cccs3)on2)cn1 ?
DAX1 inh-1: -2.5; hcDAF-12 act: -2.7; DAX1 inh-2: -0.7; ssDAF-12 act: -1.9; hgDAF12 agonist: 0.7

What do the screens show for `COc1cc(C(=O)c2cc3c(cc2C)OCO3)cc(OC)c1OC`?
DAX1 inh-1: 6.5*; hcDAF-12 act: -1.2; ssDAF-12 act: -1.5; hgDAF12 agonist: -0.6; DAX1 inh confirm: 12.8*; SF1 mutant ctr: -8.9

What do the screens show for `COc1cc(/C=C/CN2CCN(CCC(C)C)C(CCO)C2)ccc1O` (stereo not drawn)?
DAX1 inh-1: 0.0; hcDAF-12 act: 0.4; DAX1 inh-2: 2.9; ssDAF-12 act: -0.7; hgDAF12 agonist: -2.3

How did O=C(Nc1ccc(F)cc1Cl)c1ccc2c(=O)n3c(nc2c1)CCC3 do in these assays?
DAX1 inh-1: 8.8*; hcDAF-12 act: 6.5*; DAX1 inh-2: 2.0; ssDAF-12 act: 0.1; hgDAF12 agonist: 10.5*; DAX1 inh confirm: 8.6*; SF1 mutant ctr: 5.7*

What do the screens show for `O=C(O)c1cc(N/N=C/c2ccc3c(c2)OCO3)ccc1Cl`?
DAX1 inh-1: 6.7*; hcDAF-12 act: 6.0*; DAX1 inh-2: -1.6; ssDAF-12 act: -0.6; hgDAF12 agonist: 10.3; DAX1 inh confirm: 6.3*; SF1 mutant ctr: 3.1*

Results for O=C(COC(=O)CN1C(=O)c2ccccc2C1=O)Nc1ccccc1C(F)(F)F ?
DAX1 inh-1: -0.5; hcDAF-12 act: 1.3; DAX1 inh-2: 1.9; ssDAF-12 act: -0.7; hgDAF12 agonist: 2.4

How did O=C(Nc1ccc2c(c1)CCC2)Nc1ccc(F)cc1F do in these assays?
DAX1 inh-1: 5.5*; hcDAF-12 act: 1.8; DAX1 inh-2: 1.6; ssDAF-12 act: -0.3; hgDAF12 agonist: 11.0*; DAX1 inh confirm: 9.9*; SF1 mutant ctr: 6.9*

How did CCCc1cc(=O)oc2cc(OC3CCCCC3=O)ccc12 (stereo not drawn) do in these assays?
DAX1 inh-1: 0.2; hcDAF-12 act: -0.8; DAX1 inh-2: -0.8; ssDAF-12 act: -0.9; hgDAF12 agonist: -1.6

How did O=C1c2ccccc2C(=O)N1CCOc1ccccc1Br do in these assays?
DAX1 inh-1: 4.8*; hcDAF-12 act: 0.8; DAX1 inh-2: 1.5; ssDAF-12 act: 0.8; hgDAF12 agonist: 6.0; DAX1 inh confirm: 4.3*; SF1 mutant ctr: 1.0

How did O=C(NCc1ccco1)C1CCCN(c2ncccn2)C1 (stereo not drawn) do in these assays?
DAX1 inh-1: 0.1; hcDAF-12 act: -2.7; ssDAF-12 act: -1.0; hgDAF12 agonist: 2.6

Screens from PubChem.
